{"source": "ChEMBL document CHEMBL2218924", "about": "“A broad activity screen in support of a chemogenomic map for kinase signalling research and drug discovery” (Biochem J, 2013)"}
{"target": "Mitogen-activated protein kinase 14 (Homo sapiens) (UniProt Q16539)", "sequence (Q16539 whole entry)": "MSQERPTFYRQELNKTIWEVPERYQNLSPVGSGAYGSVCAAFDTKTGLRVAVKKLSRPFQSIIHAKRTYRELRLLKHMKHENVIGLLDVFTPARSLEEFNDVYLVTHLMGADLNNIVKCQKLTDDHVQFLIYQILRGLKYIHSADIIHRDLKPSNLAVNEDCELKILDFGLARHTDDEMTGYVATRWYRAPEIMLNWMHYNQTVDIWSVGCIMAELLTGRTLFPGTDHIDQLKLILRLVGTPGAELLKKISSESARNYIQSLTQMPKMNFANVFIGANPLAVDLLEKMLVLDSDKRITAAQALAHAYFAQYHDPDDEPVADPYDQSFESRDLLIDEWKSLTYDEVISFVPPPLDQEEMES", "details": "at 10 µM", "units": {"residual activity": "%"}}
{"smiles": "Oc1c2ccccc2c2c3c(cccc13)N=N2", "residual activity": 85}
{"smiles": "Nc1nc(Nc2ccc(S(N)(=O)=O)cc2)nn1C(=S)Nc1c(F)cccc1F", "residual activity": 53}
{"smiles": "Cc1nc(-c2ccccc2)c(-c2ccncc2)o1", "residual activity": 14}
{"smiles": "COc1cc2ncnc(Nc3ccc(O)c(Br)c3)c2cc1OC", "residual activity": 14}
{"smiles": "Nc1cccc(-c2cc3c(Oc4cccc(O)c4)ncnc3[nH]2)c1", "residual activity": 11}
{"smiles": "CCOc1cc2ncnc(Nc3cccc(Br)c3)c2cc1OCC", "residual activity": 13}
{"smiles": "CO[C@H]1C[C@@H]2CC[C@@H](C)[C@@](O)(O2)C(=O)C(=O)N2CCCC[C@H]2C(=O)O[C@H]([C@H](C)C[C@@H]2CC[C@@H](O)[C@H](OC)C2)CC(=O)[C@H](C)/C=C(\\C)[C@@H](O)[C@@H](OC)C(=O)[C@H](C)C[C@H](C)/C=C/C=C/C=C/1C", "residual activity": 83}
{"smiles": "COc1cc2ncnc(Nc3ccc(Oc4ccccc4)cc3)c2cc1OC", "residual activity": 80}
{"smiles": "COc1ccc(OC)c2c(=S)c3ccccc3[nH]c12", "residual activity": 91}
{"smiles": "Cc1ccc(NC2=CC(=O)c3sc(C)nc3C2=O)cc1", "residual activity": 93}
{"smiles": "O=C1NC(=O)/C(=C\\c2ccc3nccnc3c2)S1", "residual activity": 91}
{"smiles": "O=C1c2ccccc2-[n+]2ccc3c([nH]c4ccccc43)c21", "residual activity": 85}
{"smiles": "COc1ccc(CNc2nc(N(CCO)CCO)nc3c2ncn3C(C)C)cc1", "residual activity": 89}
{"smiles": "CN(C)c1ccc(/C=C2\\C(=O)Nc3ccccc32)cc1", "residual activity": 106}
{"smiles": "Oc1ccc(Nc2nc(-c3ccc(Cl)cc3)cs2)cc1", "residual activity": 35}
{"smiles": "CC(C)n1cnc2c(NCc3ccccc3)nc(NCCCO)nc21", "residual activity": 82}
{"smiles": "N#Cc1cnc2cnc(NCc3cccnc3)cc2c1Nc1ccc(F)c(Cl)c1", "residual activity": 89}
